From PubChem BioAssay (NCI)
This is part of a sample that, as a whole, favours compounds with a hit. Of some 79,000 tested, about 15% had one in any assay. Unmarked numbers belong to inactive results. Calls of active or inactive are those of the source. Cut-off read from the data, not from the text of the source: active = growth inhibition above about 70%; inactive = the rest.

Test: NCI Yeast Anticancer Drug Screen. Data for the wt2 strain (AID 169);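 note: 0% = growth of vehicle-treated yeast cultures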
Settings: S. cerevisiae wt2 strain growth inhibition, hits give high values
Experimental: Growth inhibition of yeast strains with defined genetic alterations is measured as a screen for potential anti-cancer activity. Selected strains with alterations in DNA damage repair or cell cycle control were exposed to compounds and growth inhibition was measured relative to vehicle treated controls. The strain used in this assay is wt2

SMILES | growth inhibition (at 1.2 µM) | growth inhibition (at 3.7 µM) | growth inhibition (at 11.0 µM) | growth inhibition (at 33.0 µM) | growth inhibition (at 100.0 µM)
[O-]c1c2cc(-[n+]3c(-c4ccccc4)cc(-c4ccccc4)cc3-c3ccccc3)cc1COCCOCCOCCOCCOC2 | -2% | -3% | -2% | 18% | 82% (active)
COc1ccc2nc3cccc([N+](=O)[O-])c3c(NCCCO)c2c1 | 6% | 33% | 88% (active) | 96% (active) | 98% (active)
O=C(O)/C=C\C(=O)NNc1ccc(Br)cc1 | 13% | 99% (active) | 99% (active) | 99% (active) | 99% (active)
COc1ccc2cc(CN3CCC(C4CCN(Cc5ccc6cc(OC)ccc6c5)CC4)CC3)ccc2c1 | 0% | 15% | 7% | -3% | 98% (active)
Cc1cc(NCCCN(C)C)c2ccc3c(ccc4c(NCCCN(C)C)cc(C)nc43)c2n1 | -57% | -39% | -63% | -40% | 25%
CN(C)c1ccc(C(c2ccc(Cl)cc2)c2ccc(N(C)C)cc2)cc1 | -2% | 13% | 17% | 86% (active) | 85% (active)
O=C1c2ccccc2C2CCC1c1ccccc12 (stereo not given) | -1% | -11% | 4% | 0% | 97% (active)
CC(C)OC(CCC#N)c1ccc(Cl)cc1 (stereo not given) | -19% | -21% | -17% | -12% | 12%
